Most compounds without a hit are left out; they make up all but 7.2% or so of the library.
ALR inh: human ALR oxidase inhibition via reduced H2O2; P55789; hit rate 3.8% among 290,000; inhibition, % (test concentration not listed); AID 485317; purified ALR, DTT oxidation, H2O2 HRP-luminol luminescence;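 active means mean replicate inhibition above about 79%, with every replicate also reaching it, limit read from the data; inconclusive means only one of the two criteria met; inactive means mean below limit and not every replicate reaching it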
VLA-4 inh: inhibition in a human VLA-4 binding assay | P13612 | VLA-4 expressing cells, ligand binding flow cytometry | inhibition, % (about 7 µM as worked out from the volumes in the protocol) | hit rate 0.2% among 330,000 | AID 2557; in the data active means inhibition above about 50%
Target sequence (P13612 whole entry, looked up): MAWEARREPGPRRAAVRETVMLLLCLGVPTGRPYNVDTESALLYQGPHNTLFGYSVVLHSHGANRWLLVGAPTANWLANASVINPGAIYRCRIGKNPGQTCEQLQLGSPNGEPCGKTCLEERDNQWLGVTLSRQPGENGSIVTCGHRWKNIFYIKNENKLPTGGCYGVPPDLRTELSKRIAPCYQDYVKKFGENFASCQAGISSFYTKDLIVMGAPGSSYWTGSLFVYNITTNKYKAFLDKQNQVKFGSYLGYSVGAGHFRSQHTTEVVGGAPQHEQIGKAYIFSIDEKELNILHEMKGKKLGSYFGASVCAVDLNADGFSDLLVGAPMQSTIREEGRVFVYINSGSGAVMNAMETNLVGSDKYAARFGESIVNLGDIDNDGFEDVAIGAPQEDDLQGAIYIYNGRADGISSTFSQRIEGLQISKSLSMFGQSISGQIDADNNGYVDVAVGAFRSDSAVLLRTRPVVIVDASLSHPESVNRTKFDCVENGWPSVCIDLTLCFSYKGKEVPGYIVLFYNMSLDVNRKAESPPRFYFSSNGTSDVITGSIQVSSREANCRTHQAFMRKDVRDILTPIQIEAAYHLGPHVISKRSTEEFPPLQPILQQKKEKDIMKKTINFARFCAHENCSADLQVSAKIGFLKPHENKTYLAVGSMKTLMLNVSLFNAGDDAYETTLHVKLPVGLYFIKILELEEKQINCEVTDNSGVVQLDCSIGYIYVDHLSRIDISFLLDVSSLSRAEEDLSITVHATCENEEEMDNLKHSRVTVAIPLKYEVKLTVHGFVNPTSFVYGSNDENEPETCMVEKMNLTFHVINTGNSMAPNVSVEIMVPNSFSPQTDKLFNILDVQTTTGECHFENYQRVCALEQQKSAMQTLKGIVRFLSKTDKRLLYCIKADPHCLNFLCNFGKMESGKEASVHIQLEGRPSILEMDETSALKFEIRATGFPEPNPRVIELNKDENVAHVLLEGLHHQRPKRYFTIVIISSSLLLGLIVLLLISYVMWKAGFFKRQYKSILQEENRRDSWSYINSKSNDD
Mot1-301 SUMO: blocks SUMOylation pathway, rescuing yeast Mot1-301 growth. S. cerevisiae Mot1-301 growth rescue, ATP luminescence, 38.5C; percent above DMSO median, 100 means doubled. growth rescue, % at 18.8 µM. hit rate 1% among 320,000. AID 2716;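 active means every valid replicate shows activation above 250% relative to neutral control wells; inactive means the rest, any valid replicate at or below 250%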
Efflux pump mplx: antifungal efflux pump inhibition, Nile Red retention; inhibition, % at 10 µM; S. cerevisiae Candida pump triplex; AID 485275; hit rate 0.44% among 330,000;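 active means plate passing quality check with inhibition over a set limit, or well fluorescence over plate mean plus 4 SD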;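 further: Nile Red retained in pooled yeast measured as flow cytometry median fluorescence; higher means more Nile Red kept so more efflux inhibition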
Bfl-1 A1 inh: inhibitors of the anti-apoptotic protein A1, read as caspase activation; caspase activation, % (no concentration beside the values); hit rate 0.066% among 330,000; AID 2462; MEF A1-2A-BIM cells, Caspase-Glo 3/7 luminescence, 3 h; percent of clofoctol response, vehicle zero;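 active means over half of replicate activation scores above 10%, or exactly half above 10 with the replicate mean above 10; inconclusive means replicate mean below 10 yet half the replicates above 10; inactive means over half of replicates below 10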
AHR activator: activates the human aryl hydrocarbon receptor | hit rate 2.5% among 320,000 | activation, % at 5 µM | P35869 | AHR-responsive luciferase reporter cells, luminescence | AID 2796; in the data active means activation above about 47%
Hits are given with their value; 0 = inactive; ? = inconclusive; - = no result given.

SMILES	ALR inh	VLA-4 inh	Mot1-301 SUMO	Efflux pump mplx	Bfl-1 A1 inh	AHR activator
C/C(=N\NC(N)=S)C1=CCC2C3CC[C@H]4CC(O)CC[C@]4(C)C3CC[C@]12C (stereo not given in full)	-	0	348	0	0	0
O=c1c2[nH]c3ccc(Cl)cc3c2ncn1CCN1CCCCC1	0	0	0	0	0	0
CSc1ccc(CNC(=O)Cn2nc(C)c3c(C)n(-c4ccc(C)cc4)nc3c2=O)cc1	-	0	0	0	0	0
COc1ccc(S(=O)(=O)N(CC(=O)Nc2ccc3c(c2)OCO3)c2ccccc2OC)cc1	0	0	0	0	0	47
Cn1c(SCC(=O)Nc2cccnc2Cl)nc2ccccc21	0	0	0	0	0	0
O=C(NC1CCCCC1)C(c1c(F)cccc1Cl)N(C(=O)c1csnn1)C1CC1 (stereo not given)	0	0	0	0	0	0
O=C(CNC(=O)c1ccccc1)N=Nc1c(O)[nH]c2ccc(Br)cc12	0	0	0	0	0	0
CN(C)c1ccc(C(CNS(=O)(=O)c2ccc(F)c(F)c2)c2c[nH]c3ccccc23)cc1 (stereo not given)	0	0	0	0	0	68
O=C(c1ccccc1F)N1CCN(C2CCC(c3ccccc3)CC2)CC1 (stereo not given)	-	0	282	0	0	0
O=C(CN1CCN(Cc2ccccc2Cl)C1=O)NCc1ccccn1	-	0	0	0	0	0
Cc1ccc2nc(SCC(=O)NCc3ccco3)c(C#N)cc2c1	0	0	0	0	0	0
O=C(N=C1SC2CS(=O)(=O)CC2N1c1ccc(Cl)cc1)C1CCCO1 (stereo not given)	0	0	0	0	0	0
COc1ccc(NCCC(O)c2ccc(Cl)cc2)cc1 (stereo not given)	99.0	0	0	0	0	0
CN(c1ccc(O)cc1)c1nc(-c2cccs2)cs1	98	0	0	0	0	47
CCOC(=O)c1ccc(NC(=O)CN2C(=O)CSC2=O)cc1	100	0	0	0	0	0
COc1ccc(NC(=O)CSCC(=O)Nc2ccccc2N2CCCCC2)cc1	-	0	-	0	0	0
CCN(CC)c1ccc(N=C2C(=O)Nc3ccccc32)cc1	94	0	0	0	0	0
COc1ccc(-n2c(SCC(=O)Nc3ccc(NC(C)=O)cc3)nc3ccccc3c2=O)cc1	-	0	0	0	0	0
NC(=O)c1ccc(NC(=O)CN2CCN(c3ccccc3)CC2)cc1	0	0	0	0	0	0
CN(C)C(=O)c1cc(C(=O)c2ccc(F)cc2F)c[nH]1	0	0	0	0	0	0
O=C(Nc1cccnc1)c1cccnc1Cl	-	0	339	0	0	0
NC(=O)C1CCN(Cc2nc3cc(Cl)ccc3c(=O)[nH]2)CC1	0	0	0	0	0	0
Cc1ccc(Nc2nc(N)nc(CCl)n2)cc1	0	0	0	0	0	0
c1ccc2c3c([nH]c2c1)-c1[nH]ncc1CC3	98	0	0	0	0	0
COc1ccc(NC(=S)Nc2ccc(OCc3ccccc3)cc2)c(OC)c1	0	0	0	0	0	0
SMILES	ALR inh	VLA-4 inh	Mot1-301 SUMO	Efflux pump mplx	Bfl-1 A1 inh	AHR activator
O=C(Nc1ccc(NC(=O)c2cc3ccccc3o2)cc1)c1ccco1	0	0	0	0	0	0
Cc1nc(-c2ccccc2)sc1-c1nc(-c2ccncc2)ncc1S(=O)(=O)c1ccccc1	0	0	0	0	0	54
O=c1ccc2cc(O)c(O)cc2o1	96	0	0	0	0	0
Cc1cc(O)c(/C=N/OCc2ccc(Cl)cc2Cl)c(=O)o1	0	0	0	0	0	0
C=CCn1c(SCC(=O)c2ccc(OC)cc2)nnc1-c1ccc2c(c1)OCO2	98	0	0	0	0	0
Cc1ccc(C(=O)C2CCN(CC(=O)Nc3ccc(N(C)C)cc3)CC2)cc1	98.1	0	0	0	0	0
CCOC(=O)CN1CC23C=CC(O2)C(C(=O)Nc2ccc(OCC)cc2)C3C1=O (stereo not given)	0	0	0	0	0	0
O=C(COC(=O)c1ccc2c(c1)S(=O)(=O)N=C1CCCCCN12)NCCc1ccc(F)cc1	0	0	0	0	0	0
O=C(Nc1nc(-c2ccccc2)ns1)c1ccncc1	0	0	0	0	0	0
CC(C)c1ccc(NNC(=O)C2CCC2)cc1	-	0	0	0	0	49
CCOc1ccccc1CSc1nc2ccccc2[nH]1	0	0	0	0	0	53.6
c1ccc(CNc2nc3ccccc3[nH]2)cc1	0	0	0	0	0	0
Cc1ccc(/C=C/C(=O)c2c(C)nc3ccccn23)cc1	97.7	0	0	0	0	0
CC(=O)Nc1nc(-c2ccc3c(c2)CC(C)N3C(=O)C2CC2)c(C)s1 (stereo not given)	99	0	0	0	0	0
COc1ccc(-c2cc(-c3c(O)c(OC)c4occc4c3OC)[nH]n2)cc1	0	0	0	0	0	69
NC(=O)Cn1cc(C(=O)COc2ccccc2)c2ccccc21	-	0	0	0	0	74.6
CC(=O)Nc1ccc(NC(=O)C(C)OC(=O)CCc2nc3ccccc3s2)cc1 (stereo not given)	0	0	0	0	0	0
Cc1cc(OCc2cc(C(=O)N(C)CCc3cnn(C)c3)no2)cc(C)c1Cl	0	0	0	0	0	0
CCc1ccc2oc(-c3ccc(NC(C)=O)cc3)nc2c1	96	0	0	0	0	0
Cc1c(NC(=O)Nc2cccc(Cl)c2)c(=O)n(-c2ccccc2)n1C	0	0	0	0	0	0
CCc1ccc(-c2nc(CN3CCC(C(=O)NCCN(CC)c4ccccc4)CC3)c(C)o2)cc1	99	0	0	0	0	0
COc1ccc(-c2nc(CS(=O)(=O)CC(=O)NC3CCC(C)CC3)c(C)o2)cc1 (stereo not given)	98	0	0	0	0	0
O=C(O)CN1C(=O)/C(=C\c2cccc(OCc3ccccc3F)c2)SC1=S	0	0	0	0	0	0
COc1ccc(C(=O)NCc2nnc(SCC(=O)Nc3nnc(C)s3)o2)cc1	99	0	0	0	0	0
C/C(=N\Nc1ccc(S(=O)(=O)N2CCCCC2)cn1)c1ccc(O)cc1	91	0	0	0	0	0
SMILES	ALR inh	VLA-4 inh	Mot1-301 SUMO	Efflux pump mplx	Bfl-1 A1 inh	AHR activator
COc1cccc(CNC(=O)CCNS(=O)(=O)c2ccc(Br)s2)c1	0	0	0	0	0	0
C/C=C/c1cc(OC)c2c(c1)[C@H](C)[C@@H](c1ccc(O)c(OC)c1)O2	0	0	0	0	0	0
Cn1c(=O)c(C(=O)CCl)c(N)n(Cc2ccccc2)c1=O	0	0	0	0	0	0
Cc1nnc(SCC(=O)Nc2ccc3c(c2)OCO3)n(N)c1=O	94.5	0	0	0	0	0
Cn1cc(Cl)c(C(=O)NC(=S)Nc2sc3c(c2C#N)CCCCC3)n1	0	0	0	0	0	0
O=C(c1ccc(Br)o1)N1CCN(c2ccc3nnc(-c4ccc(F)cc4)n3n2)CC1	0	0	0	0	0	47
NCCCNc1nc(N)c([N+](=O)[O-])c(NC2CCCCC2)n1	0	0	0	0	0	0
COc1cc(NC(=O)c2cccnc2)c(Cl)cc1NC(=O)c1ccc(Cl)cc1	0	0	0	0	0	63
CC(=O)Nc1sc(N/N=C\c2cccc(Cl)c2)nc1-c1cccs1	0	0	0	0	?	0
O=C(CCn1cnnn1)N1CCCC(Nc2ccc(F)cc2)C1 (stereo not given)	98	0	0	0	0	0

Compound activity (PubChem)
